The source of these data is ChEMBL document CHEMBL1961873, “Compounds: GSK PKIS; Assays: Nanosyn kinase panel” (2012).

In experiment [1] the target is Leukocyte tyrosine kinase receptor (Homo sapiens) (UniProt P29376). The conditions noted are these: at 1 µM.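 Also: each value is the mean inhibition of LTK.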
The target in experiment [2] is Tyrosine-protein kinase Lyn (Homo sapiens) (UniProt P07948). As to conditions: at 0.1 µM.
Experiment [3] has the same target. As to conditions: at 1 µM.
Experiment [4] has the same target. The conditions noted are these: at 0.1 µM. This is another data set of the same source.
Experiment [5] has the same target. As to conditions: at 1 µM. This is another data set of the same source.
The target in experiment [6] is T1, Tyrosine-protein kinase Mer (Homo sapiens) (UniProt Q12866).
T1 sequence (whole entry): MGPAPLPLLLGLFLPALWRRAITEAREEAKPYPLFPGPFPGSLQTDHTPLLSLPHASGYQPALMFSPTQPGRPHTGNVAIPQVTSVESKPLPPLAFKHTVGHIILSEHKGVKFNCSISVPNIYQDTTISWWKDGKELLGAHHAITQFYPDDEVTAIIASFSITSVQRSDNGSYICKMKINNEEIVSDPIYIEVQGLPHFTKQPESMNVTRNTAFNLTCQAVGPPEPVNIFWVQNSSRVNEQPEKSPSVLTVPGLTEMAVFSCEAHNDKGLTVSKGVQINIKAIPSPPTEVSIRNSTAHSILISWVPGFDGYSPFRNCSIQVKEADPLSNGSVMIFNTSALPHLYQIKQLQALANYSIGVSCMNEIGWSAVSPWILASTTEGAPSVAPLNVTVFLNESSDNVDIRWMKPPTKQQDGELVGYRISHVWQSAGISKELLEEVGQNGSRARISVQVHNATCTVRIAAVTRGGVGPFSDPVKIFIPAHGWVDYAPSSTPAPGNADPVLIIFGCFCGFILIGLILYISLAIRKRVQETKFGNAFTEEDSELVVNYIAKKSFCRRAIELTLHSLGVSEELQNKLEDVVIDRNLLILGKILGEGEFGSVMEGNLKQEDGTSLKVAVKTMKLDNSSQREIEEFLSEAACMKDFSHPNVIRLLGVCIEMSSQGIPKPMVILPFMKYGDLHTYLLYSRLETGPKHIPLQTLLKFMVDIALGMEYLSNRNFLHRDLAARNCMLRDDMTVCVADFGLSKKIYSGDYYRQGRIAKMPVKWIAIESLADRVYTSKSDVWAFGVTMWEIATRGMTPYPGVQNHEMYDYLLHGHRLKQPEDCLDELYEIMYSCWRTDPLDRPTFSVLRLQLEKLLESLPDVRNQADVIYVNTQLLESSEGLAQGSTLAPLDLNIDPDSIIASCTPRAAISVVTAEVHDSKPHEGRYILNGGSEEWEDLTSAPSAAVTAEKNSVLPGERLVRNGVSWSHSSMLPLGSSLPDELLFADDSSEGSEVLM
As to conditions: at 0.1 µM.

Experiment [7] deals with T1, Tyrosine-protein kinase Mer (Homo sapiens). As to conditions: at 1 µM.
The target in experiment [8] is Hepatocyte growth factor receptor (Homo sapiens) (UniProt P08581). As to conditions: at 0.1 µM.
Hepatocyte growth factor receptor (Homo sapiens), sequence (P08581 whole entry): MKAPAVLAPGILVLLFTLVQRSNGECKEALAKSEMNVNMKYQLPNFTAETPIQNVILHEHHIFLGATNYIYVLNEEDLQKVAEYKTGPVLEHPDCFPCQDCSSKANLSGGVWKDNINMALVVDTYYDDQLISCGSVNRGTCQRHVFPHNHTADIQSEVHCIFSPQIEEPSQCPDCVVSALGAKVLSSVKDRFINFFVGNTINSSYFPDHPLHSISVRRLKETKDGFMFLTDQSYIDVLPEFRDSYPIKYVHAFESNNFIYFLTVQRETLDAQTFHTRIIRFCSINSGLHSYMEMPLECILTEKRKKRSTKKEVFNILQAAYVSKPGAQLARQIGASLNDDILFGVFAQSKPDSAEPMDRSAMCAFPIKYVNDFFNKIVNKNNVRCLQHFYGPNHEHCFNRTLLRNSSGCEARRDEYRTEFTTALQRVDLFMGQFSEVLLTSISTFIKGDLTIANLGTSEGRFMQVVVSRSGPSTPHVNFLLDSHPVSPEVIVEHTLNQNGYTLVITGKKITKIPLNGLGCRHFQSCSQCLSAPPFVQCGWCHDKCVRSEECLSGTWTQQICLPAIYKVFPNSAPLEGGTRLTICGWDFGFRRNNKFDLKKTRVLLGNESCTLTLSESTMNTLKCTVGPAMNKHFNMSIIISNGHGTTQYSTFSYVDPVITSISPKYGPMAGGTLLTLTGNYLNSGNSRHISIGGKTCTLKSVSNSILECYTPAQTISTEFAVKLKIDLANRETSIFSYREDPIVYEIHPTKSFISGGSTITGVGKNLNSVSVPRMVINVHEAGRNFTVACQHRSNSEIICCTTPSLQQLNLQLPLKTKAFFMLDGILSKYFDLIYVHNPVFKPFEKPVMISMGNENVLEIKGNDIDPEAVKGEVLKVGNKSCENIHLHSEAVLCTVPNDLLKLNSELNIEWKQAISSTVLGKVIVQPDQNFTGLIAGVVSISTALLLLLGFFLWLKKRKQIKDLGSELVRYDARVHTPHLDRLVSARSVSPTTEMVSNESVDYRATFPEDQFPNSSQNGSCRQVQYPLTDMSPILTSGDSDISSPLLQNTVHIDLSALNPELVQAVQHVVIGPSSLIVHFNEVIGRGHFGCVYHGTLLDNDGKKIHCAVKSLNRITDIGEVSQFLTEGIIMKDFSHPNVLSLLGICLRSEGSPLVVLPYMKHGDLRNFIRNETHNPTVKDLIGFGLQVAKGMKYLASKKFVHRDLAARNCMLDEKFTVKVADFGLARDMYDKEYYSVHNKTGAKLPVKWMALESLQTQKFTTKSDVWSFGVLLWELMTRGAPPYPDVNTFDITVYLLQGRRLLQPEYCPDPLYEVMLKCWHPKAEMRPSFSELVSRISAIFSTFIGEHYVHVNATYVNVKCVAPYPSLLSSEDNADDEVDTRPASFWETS
Experiment [9] shares this target. As to conditions: at 1 µM.
The target in experiment [10] is T2, Muscle, skeletal receptor tyrosine-protein kinase (Homo sapiens) (UniProt O15146).
T2 sequence (whole entry): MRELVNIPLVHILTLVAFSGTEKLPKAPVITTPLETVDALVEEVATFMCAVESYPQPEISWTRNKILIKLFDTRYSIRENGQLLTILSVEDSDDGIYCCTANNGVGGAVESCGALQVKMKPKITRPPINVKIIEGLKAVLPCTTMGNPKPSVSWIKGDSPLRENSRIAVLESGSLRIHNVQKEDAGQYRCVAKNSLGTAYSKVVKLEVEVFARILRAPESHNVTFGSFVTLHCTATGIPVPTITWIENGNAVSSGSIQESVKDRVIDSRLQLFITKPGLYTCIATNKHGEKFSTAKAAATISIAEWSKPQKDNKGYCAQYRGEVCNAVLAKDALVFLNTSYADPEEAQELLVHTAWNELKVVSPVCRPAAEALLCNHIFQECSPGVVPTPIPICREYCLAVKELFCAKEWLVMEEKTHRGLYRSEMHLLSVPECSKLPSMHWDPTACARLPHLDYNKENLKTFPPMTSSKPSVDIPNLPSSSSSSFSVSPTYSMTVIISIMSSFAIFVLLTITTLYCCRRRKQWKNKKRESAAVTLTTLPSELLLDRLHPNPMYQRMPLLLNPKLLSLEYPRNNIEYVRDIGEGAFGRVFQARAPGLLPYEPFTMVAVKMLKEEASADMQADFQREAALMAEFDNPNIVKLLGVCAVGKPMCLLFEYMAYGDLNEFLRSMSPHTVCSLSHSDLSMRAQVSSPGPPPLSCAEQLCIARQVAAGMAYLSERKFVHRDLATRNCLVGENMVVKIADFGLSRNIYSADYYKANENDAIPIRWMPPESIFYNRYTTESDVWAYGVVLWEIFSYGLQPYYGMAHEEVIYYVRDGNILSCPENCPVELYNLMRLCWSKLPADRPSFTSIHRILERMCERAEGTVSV
As to conditions: at 0.1 µM.

For experiment [11], the target named is T2, Muscle, skeletal receptor tyrosine-protein kinase (Homo sapiens). As to conditions: at 1 µM.
In experiment [12] the target is Platelet-derived growth factor receptor alpha (Homo sapiens) (UniProt P16234). As to conditions: at 0.1 µM.
Platelet-derived growth factor receptor alpha (Homo sapiens), sequence (P16234 whole entry): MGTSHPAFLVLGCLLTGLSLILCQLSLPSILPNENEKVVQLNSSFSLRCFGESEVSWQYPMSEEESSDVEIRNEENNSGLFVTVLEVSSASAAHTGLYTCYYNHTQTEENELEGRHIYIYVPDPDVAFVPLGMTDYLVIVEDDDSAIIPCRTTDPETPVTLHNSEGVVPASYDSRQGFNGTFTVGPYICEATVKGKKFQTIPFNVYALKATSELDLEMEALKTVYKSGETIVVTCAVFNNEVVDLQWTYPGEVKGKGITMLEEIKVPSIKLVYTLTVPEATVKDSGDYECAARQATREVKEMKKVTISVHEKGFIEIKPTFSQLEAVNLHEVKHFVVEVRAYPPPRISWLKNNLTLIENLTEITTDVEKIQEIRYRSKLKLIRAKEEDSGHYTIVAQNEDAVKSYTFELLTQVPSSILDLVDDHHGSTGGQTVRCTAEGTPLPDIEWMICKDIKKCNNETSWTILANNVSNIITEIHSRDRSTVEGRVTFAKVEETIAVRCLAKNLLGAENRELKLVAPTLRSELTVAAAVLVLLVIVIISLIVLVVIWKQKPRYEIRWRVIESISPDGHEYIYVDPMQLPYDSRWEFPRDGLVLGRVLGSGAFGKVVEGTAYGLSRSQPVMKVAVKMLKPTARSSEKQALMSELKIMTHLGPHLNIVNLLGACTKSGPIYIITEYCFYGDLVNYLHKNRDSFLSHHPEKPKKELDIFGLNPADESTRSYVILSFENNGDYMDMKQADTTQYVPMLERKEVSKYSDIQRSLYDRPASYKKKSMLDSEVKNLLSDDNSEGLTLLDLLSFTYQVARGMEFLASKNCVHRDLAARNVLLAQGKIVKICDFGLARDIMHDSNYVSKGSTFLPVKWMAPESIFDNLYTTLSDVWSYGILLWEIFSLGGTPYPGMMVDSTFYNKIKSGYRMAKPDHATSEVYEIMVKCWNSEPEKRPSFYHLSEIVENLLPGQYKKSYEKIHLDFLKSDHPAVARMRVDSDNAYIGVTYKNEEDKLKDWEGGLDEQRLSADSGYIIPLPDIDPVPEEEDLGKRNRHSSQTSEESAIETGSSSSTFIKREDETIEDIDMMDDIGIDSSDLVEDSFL
Experiment [13] shares this target. As to conditions: at 1 µM.
The subject of experiment [14] is Platelet-derived growth factor receptor alpha (Homo sapiens), P16234 [D842V]. As to conditions: at 0.1 µM.
The test system is the same in experiment [15]. The conditions noted are these: at 1 µM.
For experiment [16], the system named is Platelet-derived growth factor receptor alpha (Homo sapiens), P16234 [T674I]. The conditions noted are these: at 0.1 µM.
The test system is the same in experiment [17]. The conditions noted are these: at 1 µM.
In experiment [18] the test system is Platelet-derived growth factor receptor alpha (Homo sapiens), P16234 [V561D]. As to conditions: at 0.1 µM.
Platelet-derived growth factor receptor alpha (Homo sapiens), P16234 [V561D], sequence (P16234 whole entry V561D): as the sequence (P16234 whole entry) above, with V561D counted along it
Experiment [19] has the same test system. As to conditions: at 1 µM.
Experiment [20] addresses Platelet-derived growth factor receptor beta (Homo sapiens) (UniProt P09619). As to conditions: at 0.1 µM.

For orientation: inhibition means the drop in the measured response relative to a control, in per cent.

Leukocyte tyrosine kinase receptor (Homo sapiens), sequence (P29376 whole entry): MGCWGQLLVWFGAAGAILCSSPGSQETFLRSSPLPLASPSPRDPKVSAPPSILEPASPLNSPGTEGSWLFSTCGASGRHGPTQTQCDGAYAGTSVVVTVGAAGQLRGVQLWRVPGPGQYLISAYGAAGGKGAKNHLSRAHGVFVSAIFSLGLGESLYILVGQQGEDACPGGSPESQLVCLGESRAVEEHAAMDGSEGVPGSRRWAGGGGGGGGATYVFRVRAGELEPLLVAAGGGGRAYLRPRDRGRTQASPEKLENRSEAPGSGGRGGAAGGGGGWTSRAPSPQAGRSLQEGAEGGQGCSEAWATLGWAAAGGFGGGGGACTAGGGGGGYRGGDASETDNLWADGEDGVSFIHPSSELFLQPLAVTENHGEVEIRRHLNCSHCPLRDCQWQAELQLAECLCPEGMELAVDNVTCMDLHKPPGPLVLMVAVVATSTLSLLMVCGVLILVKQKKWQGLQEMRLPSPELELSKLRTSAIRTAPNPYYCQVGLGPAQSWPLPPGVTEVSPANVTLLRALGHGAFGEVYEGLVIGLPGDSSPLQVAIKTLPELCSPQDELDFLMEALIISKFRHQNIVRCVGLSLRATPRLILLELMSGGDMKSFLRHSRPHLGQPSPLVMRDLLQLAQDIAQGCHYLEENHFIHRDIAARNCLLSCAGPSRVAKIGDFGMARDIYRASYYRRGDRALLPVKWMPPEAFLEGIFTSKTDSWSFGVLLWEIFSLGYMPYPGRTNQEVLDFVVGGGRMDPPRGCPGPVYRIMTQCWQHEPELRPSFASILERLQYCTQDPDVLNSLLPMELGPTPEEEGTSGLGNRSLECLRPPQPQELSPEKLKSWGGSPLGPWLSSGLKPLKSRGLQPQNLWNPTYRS
Tyrosine-protein kinase Lyn (Homo sapiens), sequence (P07948 2-512 limits assumed): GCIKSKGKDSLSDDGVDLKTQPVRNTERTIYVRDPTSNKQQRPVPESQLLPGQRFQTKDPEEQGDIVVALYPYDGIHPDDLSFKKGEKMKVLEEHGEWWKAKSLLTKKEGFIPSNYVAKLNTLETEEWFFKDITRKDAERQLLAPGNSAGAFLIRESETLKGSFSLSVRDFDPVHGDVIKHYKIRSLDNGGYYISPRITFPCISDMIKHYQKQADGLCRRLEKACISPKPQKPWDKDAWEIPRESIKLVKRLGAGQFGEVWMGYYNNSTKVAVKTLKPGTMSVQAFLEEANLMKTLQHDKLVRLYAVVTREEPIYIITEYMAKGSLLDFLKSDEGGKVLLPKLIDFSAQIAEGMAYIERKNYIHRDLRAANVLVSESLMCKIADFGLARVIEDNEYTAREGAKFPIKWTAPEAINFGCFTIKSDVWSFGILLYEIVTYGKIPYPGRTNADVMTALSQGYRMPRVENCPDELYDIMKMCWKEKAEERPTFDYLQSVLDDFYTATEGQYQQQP

Regarding `Fc1cccc(COc2ccc(Nc3ncnc4sc(-c5cccs5)cc34)cc2Cl)c1`, the inhibition in [1] turned out to be 1.68%; in [2], 0.57%; in [3], 1.59%; in experiment [4], 0.13%; in experiment [5], 2.6%; in experiment [6], 1.5%. For the same compound, the inhibition in experiment [7] was 0.96%; in experiment [8] it was -1.35%; in experiment [9] it was -0.09%; in [10], -0.17%; in experiment [11], 2.36%; in experiment [12] it was 2.17%. Further, the inhibition in [13] was 5.87%; in experiment [14], 1.25%; in experiment [15], 2.11%; in [16], 3.52%; in [17], 9.66%; in [18], 4.39%. For the same compound, the inhibition in [19] is 4.26%; in experiment [20], 3.06%.

Consider `CS(=O)(=O)CCNCc1ccc(-c2ccc3ncnc(Nc4ccc(OCc5ccccc5)c(Cl)c4)c3c2)o1`, for which the inhibition amounted to 4.23% in experiment [1]; 1.21% in [2]; 6.25% in experiment [3]; 1.19% in [4]; 5.08% in [5]; 4.37% in experiment [6]. For the same compound, the inhibition in experiment [7] was determined as 30.6%; in [8], 5.04%; in experiment [9], 7.4%; in [10] it was 3.89%; in experiment [11], 4.27%; in [12] it was 6.84%. Further, the inhibition in [13] amounted to 9.41%; in experiment [14], 2.28%; in experiment [15], 2.49%; in experiment [16], 8.72%; in [17], 11.1%; in [18], 4.4%. Further, the inhibition is 4.91% in experiment [19] and 2.08% in [20].

For `COc1ccc(-c2nn3ncccc3c2-c2ccnc(Nc3ccc(Cl)c(C(F)(F)F)c3)n2)cc1`, the inhibition in experiment [1] stood at 2.96%; in [2] it was 2.95%; in experiment [3] it was 7.79%; in [4] it was 2.39%; in experiment [5], 7.64%; in experiment [6] it was 0.1%. In addition, the inhibition is 0.41% in experiment [7]; 7.55% in [8]; 4.08% in experiment [9]; 2.01% in experiment [10]; 1.1% in experiment [11]; 3.58% in experiment [12]. Further, the inhibition came out at 7.86% in [13]; 0.96% in [14]; 1.8% in [15]; 3.16% in [16]; 5.2% in [17]; 3.43% in experiment [18]. Moreover, the inhibition stood at 3.24% in experiment [19] and 2.18% in experiment [20].

For `COc1cc2ncn(-c3cc(O[C@@H](C)c4ccccc4Cl)c(C(N)=O)s3)c2cc1OC`, the inhibition in [1] was found to be 4.56%; in experiment [2] it was 6.39%; in [3], 28.6%; in experiment [4], 4.74%; in experiment [5] it was 22%; in [6], 4.25%. For the same compound, the inhibition in [7] worked out at 10.3%; in [8] it was 4.76%; in experiment [9], 3.23%; in experiment [10], 2.77%; in experiment [11], 14.1%; in experiment [12], 37.9%. Also, the inhibition in experiment [13] was found to be 73.8%; in [14] it was 27%; in experiment [15], 77.1%; in experiment [16], 7.94%; in experiment [17] it was 50%; in experiment [18], 32.4%. Moreover, the values for the inhibition in experiment [19] and in experiment [20] were 81.5% and 29.8%, respectively.

As to `COC(=O)Nc1nc2cc(Oc3ccc(NC(=O)Nc4cccc(C(=O)O)c4)cc3)ccc2[nH]1`, the inhibition in experiment [1] was -0.52%; in experiment [2], 0.39%; in experiment [3] it was 5.81%; in experiment [4] it was 0.48%; in experiment [5] it was 2.9%; in experiment [6], 0.61%. Besides, the inhibition was 2.01% in [7]; -0.09% in experiment [8]; 11.4% in experiment [9]; -0.16% in [10]; 2.82% in [11]; 10.8% in [12]. Also, the inhibition in experiment [13] is 39.3%; in [14], 0.99%; in [15], 1.56%; in [16], 6.17%; in experiment [17], 35.1%; in [18], 18.8%. Further, the results for the inhibition in experiment [19] and in experiment [20] were 43.9% and 6.26%, respectively.
